This is an account of results in ChEMBL document CHEMBL1961873, “Compounds: GSK PKIS; Assays: Nanosyn kinase panel” (2012).

A word on the inhibition: it is the drop in the measured response relative to a control, in per cent.

The target in test [1] is Sphingosine kinase 1 (Homo sapiens) (UniProt Q9NYA1). The conditions noted are these: at 1 µM.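 Further: mean SPHK1 inhibition value reported from the GSK PKIS kinase panel screen.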
For test [2], the target named is T1, Sphingosine kinase 2 (Homo sapiens) (UniProt Q9NRA0).
T1 sequence (whole entry): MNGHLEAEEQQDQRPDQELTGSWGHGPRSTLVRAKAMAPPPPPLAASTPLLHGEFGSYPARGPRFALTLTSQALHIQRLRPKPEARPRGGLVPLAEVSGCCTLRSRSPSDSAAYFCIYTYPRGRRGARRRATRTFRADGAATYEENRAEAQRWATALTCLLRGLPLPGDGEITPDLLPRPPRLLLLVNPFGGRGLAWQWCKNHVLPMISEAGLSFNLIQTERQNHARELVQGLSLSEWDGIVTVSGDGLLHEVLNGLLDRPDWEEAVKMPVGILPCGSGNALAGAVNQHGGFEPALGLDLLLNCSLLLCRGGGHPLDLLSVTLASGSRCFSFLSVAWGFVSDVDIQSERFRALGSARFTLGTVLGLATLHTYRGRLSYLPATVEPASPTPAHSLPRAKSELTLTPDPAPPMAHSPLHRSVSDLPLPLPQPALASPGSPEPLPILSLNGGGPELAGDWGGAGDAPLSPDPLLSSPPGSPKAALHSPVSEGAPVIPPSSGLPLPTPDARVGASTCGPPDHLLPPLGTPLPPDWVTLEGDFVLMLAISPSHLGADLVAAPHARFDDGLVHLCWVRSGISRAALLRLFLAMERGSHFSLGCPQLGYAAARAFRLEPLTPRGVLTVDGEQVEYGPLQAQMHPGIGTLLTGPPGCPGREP
The conditions noted are these: at 0.1 µM.

Test [3] concerns the target T1, Sphingosine kinase 2 (Homo sapiens). The conditions noted are these: at 1 µM.
Test [4] addresses Casein kinase II subunit alpha (Homo sapiens) (UniProt P68400). The conditions noted are these: at 0.1 µM.
For test [5] the target is unchanged. The conditions noted are these: at 1 µM.
Test [6] has as its target T2, Inhibitor of nuclear factor kappa-B kinase subunit alpha (Homo sapiens) (UniProt O15111).
T2 sequence (whole entry): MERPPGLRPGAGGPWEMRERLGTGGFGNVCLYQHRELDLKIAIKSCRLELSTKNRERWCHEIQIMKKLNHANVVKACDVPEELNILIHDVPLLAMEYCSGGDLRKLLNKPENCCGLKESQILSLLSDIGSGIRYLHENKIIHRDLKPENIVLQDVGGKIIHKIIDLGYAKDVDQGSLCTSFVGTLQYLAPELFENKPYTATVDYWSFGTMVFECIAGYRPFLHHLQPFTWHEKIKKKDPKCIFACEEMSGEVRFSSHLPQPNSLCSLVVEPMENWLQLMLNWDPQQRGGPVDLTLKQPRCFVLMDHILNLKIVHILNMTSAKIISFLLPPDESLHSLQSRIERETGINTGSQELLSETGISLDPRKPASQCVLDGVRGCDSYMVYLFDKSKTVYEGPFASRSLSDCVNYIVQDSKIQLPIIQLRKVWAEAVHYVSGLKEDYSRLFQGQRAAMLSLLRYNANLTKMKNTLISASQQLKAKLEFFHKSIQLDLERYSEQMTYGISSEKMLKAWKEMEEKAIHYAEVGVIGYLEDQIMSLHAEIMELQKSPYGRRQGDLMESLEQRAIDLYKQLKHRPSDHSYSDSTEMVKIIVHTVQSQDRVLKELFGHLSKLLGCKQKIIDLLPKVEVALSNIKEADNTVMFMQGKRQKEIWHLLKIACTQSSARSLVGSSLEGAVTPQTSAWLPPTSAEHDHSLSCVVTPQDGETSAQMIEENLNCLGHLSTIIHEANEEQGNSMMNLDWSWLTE
The conditions noted are these: at 0.1 µM.

The target of test [7] is T2, Inhibitor of nuclear factor kappa-B kinase subunit alpha (Homo sapiens). The conditions noted are these: at 1 µM.
For test [8], the target named is T3, Inhibitor of nuclear factor kappa-B kinase subunit beta (Homo sapiens) (UniProt O14920).
T3 sequence (whole entry): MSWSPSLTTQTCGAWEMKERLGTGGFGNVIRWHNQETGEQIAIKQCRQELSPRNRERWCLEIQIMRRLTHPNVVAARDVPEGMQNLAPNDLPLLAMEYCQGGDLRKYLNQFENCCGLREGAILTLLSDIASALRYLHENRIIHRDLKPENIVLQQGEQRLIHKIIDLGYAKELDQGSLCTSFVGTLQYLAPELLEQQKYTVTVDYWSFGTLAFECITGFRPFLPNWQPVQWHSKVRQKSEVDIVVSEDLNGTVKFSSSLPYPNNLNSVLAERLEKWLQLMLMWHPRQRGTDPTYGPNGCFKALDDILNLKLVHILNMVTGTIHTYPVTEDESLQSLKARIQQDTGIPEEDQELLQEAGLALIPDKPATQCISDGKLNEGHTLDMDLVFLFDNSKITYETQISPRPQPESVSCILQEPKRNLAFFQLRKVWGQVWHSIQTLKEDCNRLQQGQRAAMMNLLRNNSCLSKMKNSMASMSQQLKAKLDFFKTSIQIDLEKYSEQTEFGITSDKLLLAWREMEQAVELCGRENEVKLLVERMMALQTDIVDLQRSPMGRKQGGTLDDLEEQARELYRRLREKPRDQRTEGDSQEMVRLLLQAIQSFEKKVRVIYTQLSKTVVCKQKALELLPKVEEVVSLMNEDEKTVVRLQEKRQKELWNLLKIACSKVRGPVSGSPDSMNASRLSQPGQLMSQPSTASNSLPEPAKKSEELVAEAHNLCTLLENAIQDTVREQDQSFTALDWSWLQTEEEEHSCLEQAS
The conditions noted are these: at 0.1 µM.

For test [9], the target named is T3, Inhibitor of nuclear factor kappa-B kinase subunit beta (Homo sapiens). The conditions noted are these: at 1 µM.
Test [10] deals with T4, Inhibitor of nuclear factor kappa-B kinase subunit epsilon (Homo sapiens) (UniProt Q14164).
T4 sequence (whole entry): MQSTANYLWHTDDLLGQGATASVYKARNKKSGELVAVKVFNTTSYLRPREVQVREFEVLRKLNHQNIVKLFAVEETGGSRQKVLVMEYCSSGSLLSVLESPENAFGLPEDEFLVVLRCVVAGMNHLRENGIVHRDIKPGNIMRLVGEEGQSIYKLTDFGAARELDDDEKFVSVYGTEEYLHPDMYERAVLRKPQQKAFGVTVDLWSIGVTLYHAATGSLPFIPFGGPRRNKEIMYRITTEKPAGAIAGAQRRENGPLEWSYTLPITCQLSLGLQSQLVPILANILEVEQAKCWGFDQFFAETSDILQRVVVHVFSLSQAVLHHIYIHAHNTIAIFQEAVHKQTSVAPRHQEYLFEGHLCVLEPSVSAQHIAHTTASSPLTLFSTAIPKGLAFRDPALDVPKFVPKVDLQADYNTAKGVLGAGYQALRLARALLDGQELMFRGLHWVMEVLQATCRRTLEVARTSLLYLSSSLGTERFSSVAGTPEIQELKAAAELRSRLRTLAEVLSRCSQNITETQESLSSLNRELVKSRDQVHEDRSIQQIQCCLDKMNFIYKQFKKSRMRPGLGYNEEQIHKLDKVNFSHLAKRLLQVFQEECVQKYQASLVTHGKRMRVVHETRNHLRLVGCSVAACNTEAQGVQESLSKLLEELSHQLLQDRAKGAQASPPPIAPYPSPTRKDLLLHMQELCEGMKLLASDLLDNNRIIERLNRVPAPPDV
The conditions noted are these: at 0.1 µM.

The target in test [11] is T4, Inhibitor of nuclear factor kappa-B kinase subunit epsilon (Homo sapiens). The conditions noted are these: at 1 µM.
Test [12] concerns the target T5, Serine/threonine-protein kinase Nek1 (Homo sapiens) (UniProt Q96PY6).
T5 sequence (whole entry): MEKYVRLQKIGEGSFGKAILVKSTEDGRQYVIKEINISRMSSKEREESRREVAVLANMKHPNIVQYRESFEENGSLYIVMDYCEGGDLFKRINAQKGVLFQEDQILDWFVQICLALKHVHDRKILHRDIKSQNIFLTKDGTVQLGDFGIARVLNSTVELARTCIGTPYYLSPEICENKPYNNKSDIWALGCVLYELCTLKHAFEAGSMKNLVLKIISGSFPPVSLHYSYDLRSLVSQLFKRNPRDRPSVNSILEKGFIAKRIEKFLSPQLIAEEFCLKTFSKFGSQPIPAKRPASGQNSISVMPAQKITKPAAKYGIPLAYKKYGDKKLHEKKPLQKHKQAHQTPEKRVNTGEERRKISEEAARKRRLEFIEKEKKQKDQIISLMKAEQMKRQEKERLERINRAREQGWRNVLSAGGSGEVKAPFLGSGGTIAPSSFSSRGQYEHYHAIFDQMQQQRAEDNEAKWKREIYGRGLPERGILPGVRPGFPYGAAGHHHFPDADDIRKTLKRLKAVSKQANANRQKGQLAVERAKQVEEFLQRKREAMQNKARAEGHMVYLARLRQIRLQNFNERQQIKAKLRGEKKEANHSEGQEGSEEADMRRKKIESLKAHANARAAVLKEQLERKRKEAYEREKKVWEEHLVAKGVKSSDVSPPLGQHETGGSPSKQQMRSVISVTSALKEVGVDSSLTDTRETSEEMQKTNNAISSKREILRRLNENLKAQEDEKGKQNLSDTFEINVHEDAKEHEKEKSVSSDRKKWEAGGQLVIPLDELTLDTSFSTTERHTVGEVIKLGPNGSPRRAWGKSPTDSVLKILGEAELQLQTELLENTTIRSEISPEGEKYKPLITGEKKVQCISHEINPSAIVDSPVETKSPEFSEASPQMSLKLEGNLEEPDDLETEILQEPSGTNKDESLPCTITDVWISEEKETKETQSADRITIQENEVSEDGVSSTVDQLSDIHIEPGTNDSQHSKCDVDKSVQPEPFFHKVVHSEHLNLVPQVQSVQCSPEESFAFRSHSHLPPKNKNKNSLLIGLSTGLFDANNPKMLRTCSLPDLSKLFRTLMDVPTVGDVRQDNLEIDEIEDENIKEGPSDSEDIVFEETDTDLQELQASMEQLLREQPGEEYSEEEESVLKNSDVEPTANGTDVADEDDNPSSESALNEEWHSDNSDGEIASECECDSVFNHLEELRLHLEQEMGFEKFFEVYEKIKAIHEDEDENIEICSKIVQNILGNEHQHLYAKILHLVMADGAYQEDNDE
The conditions noted are these: at 0.1 µM.

For test [13], the target named is T5, Serine/threonine-protein kinase Nek1 (Homo sapiens). The conditions noted are these: at 1 µM.
For test [14], the target named is T6, Serine/threonine-protein kinase Nek2 (Homo sapiens) (UniProt P51955).
T6 sequence (whole entry): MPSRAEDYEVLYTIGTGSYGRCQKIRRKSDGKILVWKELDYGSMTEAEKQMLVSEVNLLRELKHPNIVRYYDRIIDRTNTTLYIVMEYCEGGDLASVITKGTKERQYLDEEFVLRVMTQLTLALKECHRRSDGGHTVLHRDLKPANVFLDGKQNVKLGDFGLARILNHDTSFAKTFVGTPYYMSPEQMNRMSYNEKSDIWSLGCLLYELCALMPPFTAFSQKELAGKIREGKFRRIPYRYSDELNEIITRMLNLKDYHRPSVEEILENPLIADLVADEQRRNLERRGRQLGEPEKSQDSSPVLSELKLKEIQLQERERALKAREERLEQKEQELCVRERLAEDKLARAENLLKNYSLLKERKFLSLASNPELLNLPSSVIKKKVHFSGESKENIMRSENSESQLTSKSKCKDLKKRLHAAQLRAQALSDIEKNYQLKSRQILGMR
The conditions noted are these: at 0.1 µM.

In test [15] the target is T6, Serine/threonine-protein kinase Nek2 (Homo sapiens). The conditions noted are these: at 1 µM.
Test [16] deals with Serine/threonine-protein kinase Nek6 (Homo sapiens) (UniProt Q9HC98). The conditions noted are these: at 0.1 µM.
Test [17] has the same target. The conditions noted are these: at 1 µM.
Test [18] deals with Serine/threonine-protein kinase Nek7 (Homo sapiens) (UniProt Q8TDX7). The conditions noted are these: at 0.1 µM.
For test [19] the target is unchanged. The conditions noted are these: at 1 µM.
For test [20], the target named is T7, Serine/threonine-protein kinase Nek9 (Homo sapiens) (UniProt Q8TD19).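 Further: reported value is the mean percent inhibition of NEK9.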
T7 sequence (whole entry): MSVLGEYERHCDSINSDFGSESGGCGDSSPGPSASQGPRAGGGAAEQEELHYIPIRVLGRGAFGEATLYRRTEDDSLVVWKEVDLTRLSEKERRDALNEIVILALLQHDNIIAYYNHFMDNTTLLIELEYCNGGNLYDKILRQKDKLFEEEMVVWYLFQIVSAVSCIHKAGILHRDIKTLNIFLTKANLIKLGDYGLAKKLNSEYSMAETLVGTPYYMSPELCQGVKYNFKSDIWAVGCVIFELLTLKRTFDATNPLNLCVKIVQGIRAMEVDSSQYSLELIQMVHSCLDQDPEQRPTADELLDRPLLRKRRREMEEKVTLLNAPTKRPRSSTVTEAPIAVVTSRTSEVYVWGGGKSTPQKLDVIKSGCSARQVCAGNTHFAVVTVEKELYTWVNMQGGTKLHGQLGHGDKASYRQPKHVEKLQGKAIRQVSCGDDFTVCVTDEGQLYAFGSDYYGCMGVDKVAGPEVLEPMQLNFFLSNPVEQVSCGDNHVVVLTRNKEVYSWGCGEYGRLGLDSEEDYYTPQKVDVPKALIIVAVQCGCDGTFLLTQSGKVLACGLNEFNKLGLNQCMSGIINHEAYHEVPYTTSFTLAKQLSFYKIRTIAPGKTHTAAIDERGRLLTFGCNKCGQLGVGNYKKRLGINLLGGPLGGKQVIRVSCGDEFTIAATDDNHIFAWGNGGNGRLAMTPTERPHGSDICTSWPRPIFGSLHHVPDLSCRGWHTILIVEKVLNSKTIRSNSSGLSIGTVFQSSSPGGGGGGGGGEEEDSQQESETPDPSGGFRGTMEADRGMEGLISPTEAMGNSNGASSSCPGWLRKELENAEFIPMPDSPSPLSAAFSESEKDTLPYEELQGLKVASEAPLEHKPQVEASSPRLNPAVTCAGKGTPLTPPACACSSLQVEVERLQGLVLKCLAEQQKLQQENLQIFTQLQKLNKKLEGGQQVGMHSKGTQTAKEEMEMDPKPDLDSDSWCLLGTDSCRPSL
The conditions noted are these: at 0.1 µM.

Serine/threonine-protein kinase Nek7 (Homo sapiens), sequence (Q8TDX7 whole entry, looked up): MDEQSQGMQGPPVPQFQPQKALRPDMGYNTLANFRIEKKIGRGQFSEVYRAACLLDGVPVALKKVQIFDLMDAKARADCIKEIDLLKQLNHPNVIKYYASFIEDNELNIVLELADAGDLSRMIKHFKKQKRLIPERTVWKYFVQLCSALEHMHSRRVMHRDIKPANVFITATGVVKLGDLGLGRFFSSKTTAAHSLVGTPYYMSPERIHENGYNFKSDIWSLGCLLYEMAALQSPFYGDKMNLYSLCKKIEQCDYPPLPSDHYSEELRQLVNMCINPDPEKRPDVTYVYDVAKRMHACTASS
Casein kinase II subunit alpha (Homo sapiens), sequence (P68400 whole entry, looked up): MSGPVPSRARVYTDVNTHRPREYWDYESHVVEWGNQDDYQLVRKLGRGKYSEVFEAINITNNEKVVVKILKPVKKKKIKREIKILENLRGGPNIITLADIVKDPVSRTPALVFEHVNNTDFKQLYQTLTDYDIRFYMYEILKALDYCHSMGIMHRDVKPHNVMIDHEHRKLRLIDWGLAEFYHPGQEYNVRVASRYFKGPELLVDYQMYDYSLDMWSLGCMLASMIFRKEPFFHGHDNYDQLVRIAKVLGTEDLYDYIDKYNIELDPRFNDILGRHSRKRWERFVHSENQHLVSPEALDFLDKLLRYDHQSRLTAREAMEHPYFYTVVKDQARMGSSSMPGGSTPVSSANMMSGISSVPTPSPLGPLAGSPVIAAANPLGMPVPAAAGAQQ
Serine/threonine-protein kinase Nek6 (Homo sapiens), sequence (Q9HC98 whole entry): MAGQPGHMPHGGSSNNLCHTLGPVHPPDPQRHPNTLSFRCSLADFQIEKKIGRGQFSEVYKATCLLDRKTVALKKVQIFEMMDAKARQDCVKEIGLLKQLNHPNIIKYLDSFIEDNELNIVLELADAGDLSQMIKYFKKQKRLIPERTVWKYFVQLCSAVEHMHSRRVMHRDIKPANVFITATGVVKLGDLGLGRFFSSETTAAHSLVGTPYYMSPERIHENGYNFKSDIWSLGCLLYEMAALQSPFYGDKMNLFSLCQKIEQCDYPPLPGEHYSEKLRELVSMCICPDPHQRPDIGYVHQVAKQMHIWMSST
Sphingosine kinase 1 (Homo sapiens), sequence (Q9NYA1 whole entry): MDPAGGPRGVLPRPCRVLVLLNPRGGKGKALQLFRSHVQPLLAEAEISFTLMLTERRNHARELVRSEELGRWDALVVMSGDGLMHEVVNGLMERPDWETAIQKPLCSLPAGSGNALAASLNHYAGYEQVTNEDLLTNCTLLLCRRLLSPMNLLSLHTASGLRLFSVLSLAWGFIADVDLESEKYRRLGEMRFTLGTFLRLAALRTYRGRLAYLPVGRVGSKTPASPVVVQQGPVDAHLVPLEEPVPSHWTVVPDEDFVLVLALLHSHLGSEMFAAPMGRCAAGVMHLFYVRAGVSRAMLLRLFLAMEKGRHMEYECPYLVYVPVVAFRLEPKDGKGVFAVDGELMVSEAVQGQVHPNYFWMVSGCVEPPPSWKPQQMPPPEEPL

For the molecule `Fc1ccc(-c2ncn(C3CCNCC3)c2-c2ccnc(Oc3ccccc3)n2)cc1`, the inhibition in [1] was -1.73%; in test [2], 1.51%; in test [3], 1.09%; in test [4], 6.73%; in test [5], 1.68%; in test [6], -3.14%. In addition, the inhibition turned out to be 1.08% in test [7]; 4.13% in test [8]; 3.12% in [9]; 2.6% in test [10]; 3.7% in test [11]; 1.07% in test [12]. Further, the inhibition in [13] is 1.73%; in test [14], 3.29%; in test [15], 1.85%; in test [16], 7.63%; in [17], 2.1%; in test [18], 2.34%. The inhibition in test [19] stood at 6.68%; in test [20], 2.53%.
